Source: PubChem BioAssay (Tox21)
A number with no mark means an inactive call. Inconclusive results are not listed. A call without a number means that no potency is given here. The source made the active and inactive calls. Unless noted, calls follow the shape of the dose curve; as a rule, active = well fitted curve in the direction sought with a large enough effect in the repeat runs; inconclusive = weak or mixed curves; inactive = no such curve, though single readings can be large; an effect the other way counts as inactive or inconclusive.

Tests used:
[1] = A CellTox Green Cytotoxicity Assay to monitor cytotoxicity in HEK293 cells - 32 hour (AID 1224881); also: nearly all actives have a fitted effect of over 40% in size; also: potency is read from the fitted curve at half-maximal effect
Procedure, shortened: (§1)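 Each value comes from one timepoint of a single continuous run in which HEK293 cells with CellTox Green were exposed to compound for up to 40 h at 37 C, dye fluorescence rising with cell death.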

[2] = A CellTox Green Cytotoxicity Assay to monitor cytotoxicity in HepG2 cells - 0 hour (AID 1224882); also: nearly all actives have a fitted effect of over 35% in size; also: potency is read from the fitted curve at half-maximal effect
Procedure, shortened: (§2)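 Continuous culture of HepG2 cells with a membrane-impermeant DNA dye; rising fluorescence marks dead cells. Compound exposure lasted up to 40 h at 37 C, with reads every 8 h from 0 h.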

[3] = A CellTox Green Cytotoxicity Assay to monitor cytotoxicity in HepG2 cells - 32 hour (AID 1224883); also: nearly all actives have a fitted effect of over 50% in size; also: potency is read from the fitted curve at half-maximal effect
Procedure, shortened: as §2

[4] = A CellTox Green Cytotoxicity Assay to monitor cytotoxicity in HEK293 cells - 8 hour (AID 1224884); also: nearly all actives have a fitted effect of over 35% in size
Procedure, shortened: as §1

[5] = qHTS RealTime-Glo MT Cell Viability Assay in HepG2 cells - 16 hour (AID 1224885); also: nearly all actives have a fitted effect of over 50% in size
Procedure, shortened: (§3)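 HepG2 cells were seeded at 600 cells/well together with NanoLuc luciferase and a cell-permeant prosubstrate, preincubated 5 h at 37 C/5% CO2, then pin-dosed with compounds in DMSO. Nonlytic luminescence from viable cells was read at each time point.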

[6] = qHTS RealTime-Glo MT Cell Viability Assay in HEK293 cells - 24 hour (AID 1224886); also: nearly all actives have a fitted effect of over 50% in size; also: potency is read from the fitted curve at half-maximal effect; as to activity change, negative = cytotoxicity: top concentration of the series differs between compounds
Procedure, shortened: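 HEK293 cells were seeded at 600 cells/well together with NanoLuc luciferase and cell-permeant prosubstrate, preincubated 5 h at 37 C/5% CO2, then given compound in DMSO by pintool. Luminescence from viable-cell prosubstrate reduction was read repeatedly over 40 h.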

[7] = qHTS RealTime-Glo MT Cell Viability Assay in HEK293 cells - 8 hour (AID 1224887); also: nearly all actives have a fitted effect of over 50% in size; also: potency is read from the fitted curve at half-maximal effect; as to activity change, negative = cytotoxicity: top concentration of the series differs between compounds
Procedure, shortened: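 qHTS format; HEK293 cells with NanoLuc/prosubstrate reagent, 37 C/5% CO2 for 5 h pre-dosing; compounds 23 nL in DMSO; luminescence at each time point reflects viable cells.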

[8] = A CellTox Green Cytotoxicity Assay to monitor cytotoxicity in HEK293 cells - 16 hour (AID 1224888); also: nearly all actives have a fitted effect of over 35% in size
Procedure, shortened: as §1

[9] = qHTS RealTime-Glo MT Cell Viability Assay in HepG2 cells - 0 hour (AID 1224889); also: nearly all actives have a fitted effect of over 50% in size
Procedure, shortened: as §3

[10] = A CellTox Green Cytotoxicity Assay to monitor cytotoxicity in HepG2 cells - 8 hour (AID 1224890); also: nearly all actives have a fitted effect of over 45% in size; also: potency is read from the fitted curve at half-maximal effect
Procedure, shortened: as §2

[11] = qHTS assay to identify small molecule antagonists of the estrogen receptor alpha (ER-alpha) signaling pathway using the BG1 cell line in the presence of 0.1 nM 17-beta-estradiol - cell viability counter screen (AID 1259241); also: nearly all actives have a fitted effect of over 40% in size; also: potency is read from the fitted curve at half-maximal effect
Procedure, shortened: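 The cell line endogenously expresses full-length ER-alpha and carries four EREs driving luciferase. Cells are cultured 5 days hormone-free, treated 22 hr with compounds and 0.1 nM estradiol, then viability is read by fluorescence.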

[12] = qHTS assay to identify small molecule antagonists of the androgen receptor (AR) signaling pathway using the MDA cell line in the presence of 0.5 nM R1881 - cell viability counter screen (AID 1259242); also: nearly all actives have a fitted effect of over 45% in size; also: potency is read from the fitted curve at half-maximal effect
Procedure, shortened: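 Fluorescence from CellTiter-Fluor, which reports protease activity of live cells, was read 30 min after reagent addition to MDA-kb2 cells that had been incubated 16 hr with compound and 0.5 nM R1881.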

[13] = biological target: Estrogen receptor (Homo sapiens) (UniProt P03372); test: qHTS assay to identify small molecule antagonists of the estrogen receptor alpha (ER-alpha) signaling pathway using the BG1 cell line in the presence of 0.1 nM 17-beta-estradiol (AID 1259244); also: nearly all actives have a fitted effect of over 50% in size; also: potency is read from the fitted curve at half-maximal effect
Procedure, shortened: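 Quantitative high-throughput screen in VM7Luc4E2 cells: compound plus 0.1 nM E2 (final), 22 h, 37C, 5% CO2; ONE-Glo added, 30 min room temperature, luminescence measured.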

[14] = qHTS assay to identify small molecule HDAC inhibitors - cell viability counter screen (AID 1259365)
Procedure, shortened: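 Viability readout: CellTiter-Glo luminescence. Wild-type HCT-116 cells, 2hr compound treatment following overnight attachment at 37 C.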

[15] = biological target: Androgen receptor (Homo sapiens) (UniProt P10275); test: qHTS assay to identify small molecule antagonists of the androgen receptor (AR) signaling pathway using the MDA cell line in the presence of 0.5 nM R1881 (AID 1259243); also: nearly all actives have a fitted effect of over 50% in size; also: potency is read from the fitted curve at half-maximal effect
Procedure, shortened: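 Inhibition of R1881 (0.5 nM final) induced reporter signal was measured in human MDA-kb2 cells; note the MMTV promoter also responds to GR. Exposure lasted 16 hr at 37C.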

[16] = qHTS assay to identify small molecule HDAC inhibitors (AID 1259364); also: top concentration of the series differs between compounds; nearly all actives have a fitted effect of over 45% in size
Procedure, shortened: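 Endogenous HDAC class I/II activity was measured in wild-type HCT-116 cells by HDAC-Glo luminescence after 2 h compound treatment.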

[17] = qHTS assay to identify small molecule agonists of the sonic hedgehog signaling (Shh) pathway - cell viability counter screen (AID 1259366); also: nearly all actives have a fitted effect of over 50% in size; also: potency is read from the fitted curve at half-maximal effect
Procedure, shortened: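 Viability measured fluorometrically (CellTiter-Fluor, 1hr, 37C) in 3T3 Gli1-Luc reporter cells after 23hr compound exposure within a 24hr incubation at 37C/5% CO2.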

[18] = qHTS assay to identify small molecule antagonists of the sonic hedgehog signaling (Shh) pathway - cell viability counter screen (AID 1259367); also: nearly all actives have a fitted effect of over 55% in size; also: potency is read from the fitted curve at half-maximal effect
Procedure, shortened: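 Using CellTiter-Fluor, viability of Gli1-Luc reporter 3T3 cells is read by fluorescence in the wells used for the Shh luciferase assay. Treatment lasts 23 hr with conditioned medium, then reagent 1 hr at 37C.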

[19] = qHTS assay to identify small molecule agonists of the sonic hedgehog signaling (Shh) pathway (AID 1259368; calls by dose curve;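 also: NIH/3T3-derived 3T3Gli1-Luc cells carrying a stable Gli1-driven firefly luciferase reporter; series mostly up to about 92 µM; nearly all actives have a fitted effect of over 15% in size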)
Procedure, shortened: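 Luminescent signal was taken as a measure of Gli1-controlled luciferase expression in stably transfected NIH/3T3-derived cells that had been treated for 24 hr with compounds delivered in DMSO.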

Estrogen receptor (Homo sapiens), sequence (P03372 whole entry, looked up): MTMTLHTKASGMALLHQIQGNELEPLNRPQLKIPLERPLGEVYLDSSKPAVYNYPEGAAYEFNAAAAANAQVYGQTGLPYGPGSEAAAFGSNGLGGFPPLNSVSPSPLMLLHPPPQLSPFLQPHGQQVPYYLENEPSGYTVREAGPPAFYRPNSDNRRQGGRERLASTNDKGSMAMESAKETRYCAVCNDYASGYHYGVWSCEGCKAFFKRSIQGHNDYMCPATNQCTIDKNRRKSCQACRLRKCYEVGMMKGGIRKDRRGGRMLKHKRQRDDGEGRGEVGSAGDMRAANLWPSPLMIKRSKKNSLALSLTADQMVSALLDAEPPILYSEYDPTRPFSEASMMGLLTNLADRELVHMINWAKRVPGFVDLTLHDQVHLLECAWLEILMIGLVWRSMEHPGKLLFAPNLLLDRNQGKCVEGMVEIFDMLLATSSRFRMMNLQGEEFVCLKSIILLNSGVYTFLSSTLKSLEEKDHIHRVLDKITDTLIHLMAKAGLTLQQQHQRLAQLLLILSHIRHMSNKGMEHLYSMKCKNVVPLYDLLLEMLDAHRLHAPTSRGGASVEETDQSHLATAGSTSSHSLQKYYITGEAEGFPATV
Androgen receptor (Homo sapiens), sequence (P10275 whole entry, looked up): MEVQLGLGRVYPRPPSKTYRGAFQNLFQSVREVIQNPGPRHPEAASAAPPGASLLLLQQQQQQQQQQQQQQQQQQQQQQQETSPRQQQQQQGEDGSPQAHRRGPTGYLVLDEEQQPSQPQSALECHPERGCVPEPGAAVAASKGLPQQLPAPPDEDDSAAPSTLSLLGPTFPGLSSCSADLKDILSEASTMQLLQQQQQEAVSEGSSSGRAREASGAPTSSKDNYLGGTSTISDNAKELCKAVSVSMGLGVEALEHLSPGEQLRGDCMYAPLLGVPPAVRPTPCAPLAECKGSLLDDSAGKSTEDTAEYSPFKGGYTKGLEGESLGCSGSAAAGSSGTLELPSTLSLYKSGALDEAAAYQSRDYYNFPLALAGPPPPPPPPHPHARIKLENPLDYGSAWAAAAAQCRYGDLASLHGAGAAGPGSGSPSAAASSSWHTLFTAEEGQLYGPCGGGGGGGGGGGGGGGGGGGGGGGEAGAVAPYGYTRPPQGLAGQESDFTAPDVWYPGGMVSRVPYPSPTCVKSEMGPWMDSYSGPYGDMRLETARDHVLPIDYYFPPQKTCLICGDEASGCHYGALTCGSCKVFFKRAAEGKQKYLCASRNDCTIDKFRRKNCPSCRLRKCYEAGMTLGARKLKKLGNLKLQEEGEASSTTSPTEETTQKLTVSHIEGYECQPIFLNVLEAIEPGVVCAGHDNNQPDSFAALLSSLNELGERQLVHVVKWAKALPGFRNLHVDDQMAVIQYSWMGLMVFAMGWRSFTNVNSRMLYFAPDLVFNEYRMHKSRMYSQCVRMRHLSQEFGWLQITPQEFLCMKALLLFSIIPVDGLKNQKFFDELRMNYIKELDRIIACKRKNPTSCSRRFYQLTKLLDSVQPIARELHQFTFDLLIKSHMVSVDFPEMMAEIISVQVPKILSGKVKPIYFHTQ

Question: For `CCc1nn(C)c(C(=O)NCc2ccc(C(C)(C)C)cc2)c1Cl`, which Potency [1] is on record?
Answer: inactive

Question: And the Potency [2]?
Answer: inactive

Question: What about the Potency [3] of the same molecule?
Answer: inactive

Question: What about the Potency [4] of the same molecule?
Answer: inactive

Question: What about the Potency [5] of the same molecule?
Answer: inactive

Question: And the Potency [6]?
Answer: 0.049 µM (active)

Question: What about the Potency [7] of the same molecule?
Answer: 4.36 µM (active)

Question: What about the Potency [8] of the same molecule?
Answer: inactive

Question: And the Potency [9]?
Answer: inactive

Question: And the Potency [10]?
Answer: inactive

Question: What about the Potency [11] of the same molecule?
Answer: 0.77 µM (active)

Question: And the Potency [12]?
Answer: 0.433 µM (active)

Question: What about the Potency [13] of the same molecule?
Answer: 0.0863 µM (active)

Question: And the Potency [14]?
Answer: inactive

Question: Which Potency [1] does the source give for `Nc1c(Oc2ccccc2)cc(O)c2c1C(=O)c1ccccc1C2=O` here?
Answer: inactive

Question: What about the Potency [2] of the same molecule?
Answer: inactive

Question: What about the Potency [3] of the same molecule?
Answer: inactive

Question: What about the Potency [4] of the same molecule?
Answer: inactive

Question: And the Potency [5]?
Answer: inactive

Question: What about the Potency [6] of the same molecule?
Answer: 21.3 µM (active)

Question: What about the Potency [7] of the same molecule?
Answer: 10.7 µM (active)

Question: What about the Potency [8] of the same molecule?
Answer: inactive

Question: And the Potency [9]?
Answer: inactive

Question: And the Potency [10]?
Answer: inactive

Question: What about the Potency [12] of the same molecule?
Answer: inactive

Question: And the Potency [15]?
Answer: inactive

Question: And the Potency [13]?
Answer: inactive

Question: What about the Potency [16] of the same molecule?
Answer: inactive

Question: What about the Potency [14] of the same molecule?
Answer: inactive

Question: What about the Potency [17] of the same molecule?
Answer: inactive

Question: What does the source list for `COP(=S)(OC)Oc1cc(Cl)c(Br)cc1Cl`?
Answer: Potency [1]: inactive; Potency [2]: inactive; Potency [3]: inactive; Potency [4]: inactive; Potency [5]: inactive; Potency [6]: inactive; Potency [7]: inactive; Potency [8]: inactive; Potency [10]: inactive; Potency [11]: inactive; Potency [12]: inactive; Potency [15]: 54.5 µM (active); Potency [16]: inactive; Potency [14]: inactive; Potency [18]: inactive; Potency [19]: inactive

Question: Which cytotoxicity increase [1] does the source give for `Brc1c(Br)c(Br)c(Oc2c(Br)c(Br)c(Br)c(Br)c2Br)c(Br)c1Br` here?
Answer: -3.94% [at 15.8 µM]

Question: What about the cytotoxicity [2] of the same molecule?
Answer: -0.0157% [at 15.8 µM]

Question: And the cytotoxicity increase [3]?
Answer: 0.162% [at 15.8 µM]

Question: And the cytotoxicity increase [4]?
Answer: -3.68% [at 15.8 µM]

Question: And the activity change, negative = cytotoxic [5]?
Answer: 1.53% [at 15.8 µM]

Question: And the activity change, negative = cytotoxicity [6]?
Answer: -0.0351% [at 15.8 µM]

Question: What about the activity change, negative = cytotoxicity [7] of the same molecule?
Answer: 4.64% [at 15.8 µM]

Question: What about the activity change [8] of the same molecule?
Answer: -4.12% [at 15.8 µM, stronger effect = higher value]

Question: And the activity change, negative = cytotoxicity [9]?
Answer: 13.9% [at 15.8 µM]

Question: And the cytotoxicity increase [10]?
Answer: -0.348% [at 15.8 µM]

Question: And the activity change, negative = cytotoxicity [11]?
Answer: 5.06% [at 19 µM]

Question: What about the viability change, negative = cytotoxic [12] of the same molecule?
Answer: -0.43% [at 19 µM]

Question: And the activity change, negative = inhibition [16]?
Answer: -0.806% [at 19 µM]

Question: What about the activity change, negative = cytotoxicity [14] of the same molecule?
Answer: 2.12% [at 19 µM]

Question: And the viability change, negative = cytotoxic [17]?
Answer: -1.06% [at 19 µM]

Question: And the viability change, negative = cytotoxic [18]?
Answer: 4.4% [at 19 µM]

Question: What about the activity change [19] of the same molecule?
Answer: 0.699% [at 18.9 µM, stronger effect = higher value]

Question: Which results are given for `O=C(CCl)C(Cl)Cl`?
Answer: Potency [1]: 27.8 µM (active); Potency [2]: inactive; Potency [3]: 55.5 µM (active); Potency [4]: inactive; Potency [5]: inactive; Potency [6]: 17.5 µM (active); Potency [8]: inactive; Potency [9]: inactive; Potency [10]: inactive; Potency [11]: inactive; Potency [13]: inactive; Potency [16]: inactive; Potency [14]: inactive; Potency [17]: 17.4 µM (active); Potency [18]: 17.4 µM (active); Potency [19]: inactive

Question: Which results are given for `c1ccc(OCC2CO2)cc1` (configuration not stated)?
Answer: Potency [1]: inactive; Potency [2]: inactive; Potency [3]: inactive; Potency [4]: inactive; Potency [5]: inactive; Potency [6]: inactive; Potency [7]: inactive; Potency [8]: inactive; Potency [9]: inactive; Potency [10]: inactive; Potency [11]: inactive; Potency [12]: inactive; Potency [16]: inactive; Potency [14]: inactive; Potency [17]: inactive; Potency [18]: inactive; Potency [19]: inactive

Question: Which Potency [1] does the source give for `N#CC(Cl)Cl` here?
Answer: inactive

Question: What about the Potency [2] of the same molecule?
Answer: 1.51 µM (active)

Question: What about the Potency [3] of the same molecule?
Answer: inactive

Question: And the Potency [4]?
Answer: inactive

Question: What about the Potency [5] of the same molecule?
Answer: inactive

Question: And the Potency [7]?
Answer: inactive

Question: What about the Potency [8] of the same molecule?
Answer: inactive

Question: And the Potency [9]?
Answer: inactive

Question: What about the Potency [10] of the same molecule?
Answer: 1.51 µM (active)

Question: What about the Potency [11] of the same molecule?
Answer: inactive

Question: What about the Potency [12] of the same molecule?
Answer: inactive

Question: And the Potency [15]?
Answer: inactive

Question: What about the Potency [16] of the same molecule?
Answer: inactive

Question: And the Potency [14]?
Answer: inactive

Question: And the Potency [18]?
Answer: inactive

Question: What about the Potency [19] of the same molecule?
Answer: inactive
